PubChem BioAssay (Tox21)
A number with no mark means an inactive call. Records with an inconclusive call do not appear. Where a call stands in place of a potency, no number is given. Calls of active or inactive are those of the source. Unless noted, calls come from the whole dose curve.

Key:
[1] = Nuclear factor erythroid 2-related factor 2/antioxidant responsive element (Nrf2/ARE) small molecule agonists: qHTS cell viability counter screen in human keratinocytes (AID 1919968; active = well fitted curve in the direction sought with a large enough effect in the repeat runs; an effect the other way counts as inactive or inconclusive; note: nearly all actives have a fitted effect of over 55% in size)
In short: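 KeratinoSens HaCaT cells, 1,500/well, preincubated 5 h, then exposed to compounds in DMSO for 23 h at 37 C/5% CO2. Viability read as CellTiter-Fluor fluorescence after 1 h, in the same wells as the ARE-luciferase read.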

[2] = molecular target: Gonadotropin-releasing hormone receptor (Homo sapiens) (UniProt P30968); assay: Human gonadotropin-releasing hormone receptor (GnRHR) small molecule agonists, calcium flux assay in GnRHR-HEK293 cells (AID 1920063); note: nearly all actives have a fitted effect of over 35% in size
In short: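 HEK293 cells stably expressing human GnRHR were dye-loaded for 1 h at 37 C. Compound was added in agonist mode and fluorescence (Ex/Em 480/540) recorded kinetically for 3 min. Fifteen concentrations, triplicates.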

[3] = molecular target: KiSS-1 receptor (Homo sapiens) (UniProt Q969F8); assay: Human kisspeptin (KISS1R) small molecule agonists, calcium flux assay in KISS1R-HEK293 cells (AID 1920064; active = well fitted curve in the direction sought with a large enough effect in the repeat runs; an effect the other way counts as inactive or inconclusive)
In short: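 HEK293 cells stably expressing human KISS1R were loaded with calcium dye for 1 h at 37 C, then given compound; fluorescence (Ex/Em 480/540) was read kinetically for 3 min. Fifteen concentrations, triplicate.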

[4] = G protein-coupled receptor (GPCR) small molecule agonists, calcium flux assay: HEK293 wild type cell line counter screen (AID 1920065)
In short: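 Wild-type HEK293 cells plated 18 h, loaded with calcium dye 1 h at 37 C, then compounds added in agonist mode (ATP as positive control). Kinetic fluorescence Ex/Em 480/540 recorded 3 min at 1 sec intervals; 15 concentrations, triplicate.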

[5] = p53 small molecule agonists, cell-based qHTS assay with human liver microsomes (AID 1963577);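 note: p53 response element beta-lactamase reporter cells with liver microsomes plus NADPH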
In short: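 HLM-supplemented p53RE-bla reporter assay: 16 h compound exposure at 37 C, microsomes and NADPH each 0.5 mg/mL final, read by fluorescence intensity.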

[6] = p53 small molecule agonists, cell-based qHTS assay with human liver microsomes: qHTS cell viability counter screen (AID 1963579); note: nearly all actives have a fitted effect of over 45% in size
In short: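 Viability of p53RE-bla cells is measured as CellTiter-Glo luminescence following a 16 h, 37 C incubation with compound, liver microsomes from human donors and NADPH.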

[7] = p53 small molecule agonists, cell-based qHTS assay with rat liver microsomes: qHTS cell viability counter screen (AID 1963580); note: nearly all actives have a fitted effect of over 45% in size
In short: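 p53RE-bla HCT-116 cells were exposed 16 h at 37 C to compounds with rat liver microsomes (0.5 mg/mL) and NADPH (0.5 mg/mL). Viability was measured in the same wells as ATP content by CellTiter-Glo luminescence.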

[8] = p53 small molecule agonists, cell-based qHTS assay: qHTS cell viability counter screen (AID 1963581); note: nearly all actives have a fitted effect of over 45% in size
In short: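 p53RE-bla HCT-116 cells, compounds added 5 h after plating and incubated 16 h at 37 C. Cytotoxicity measured in the same wells as intracellular ATP by CellTiter-Glo luminescence after 30 min at room temperature.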

[9] = p53 small molecule agonists, cell-based qHTS assay (AID 1963582; active = well fitted activation curve with a large enough effect in the signal ratio in the repeat runs, not every such curve was filed as active; the % refers to the signal ratio)
In short: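 p53RE-bla reporter cells, compounds added in DMSO after 5 h plating, incubated 16 h at 37 C. Beta-lactamase read via 2 h room-temperature LiveBLAzer B/G FRET substrate, fluorescence intensity.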

[10] = molecular target: 5-hydroxytryptamine receptor 2A (Homo sapiens) (UniProt P28223); assay: 5-hydroxytryptamine receptor 2A (HTR2A) small molecule antagonists, cell-based qHTS assay (AID 1963586); note: nearly all actives have a fitted effect of over 45% in size
In short: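 Antagonist-mode intracellular calcium assay: DOI (4 nM) added after 5 min compound pre-incubation at room temperature to dye-loaded HTR2A-CHO cells. Fluorescence followed for 3 min, sampled every second.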

[11] = molecular target: 5-hydroxytryptamine receptor 2A (Homo sapiens) (UniProt P28223); assay: 5-hydroxytryptamine receptor 2A (HTR2A) small molecule agonists, cell-based qHTS assay (AID 1963587); note: nearly all actives have a fitted effect of over 30% in size; note: potency is the fitted concentration of half-maximal effect
In short: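 CHO cells stably expressing human HTR2A, plated 18 h, loaded with calcium dye 1 h at 37 C. Agonist mode: compounds added and intracellular calcium fluorescence recorded kinetically for 2 min at 1 sec intervals.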

[12] = molecular target: Muscarinic acetylcholine receptor M1 (Homo sapiens) (UniProt P11229); assay: Cholinergic receptor muscarinic 1 (CHRM1) small molecule antagonists, cell-based qHTS assay (AID 1963588); note: nearly all actives have a fitted effect of over 40% in size
In short: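 CHRM1-CHO calcium-flux assay, antagonist mode. Cells were seeded 18 h, dye-loaded 1 h at 37 C and given compound for 5 min at RT, then acetylcholine was added at 50nM. FDSS fluorescence was read 3 min; 15 concentrations, three runs.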

[13] = cAMP Responsive Elements (CRE) small molecule antagonists, cell-based qHTS assay (AID 1963591; active = well fitted inhibition curve with a large enough effect in the signal ratio in the repeat runs, not every such curve was filed as active; the % refers to the signal ratio)
In short: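 CRE-bla HEK293T cells plated 18 h, then given compound plus NKH477 at 0.25 uM final for 3 h at 37C. Beta-lactamase reporter read with LiveBLAzer B/G FRET substrate after 2 h at room temperature.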

[14] = molecular target: Beta-2 adrenergic receptor (Homo sapiens) (UniProt P07550); assay: Adrenergic beta2 receptor (ADRB2) small molecule agonists, cell-based qHTS assay (AID 1963593);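 note: CHO cells stably overexpressing human ADRB2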
In short: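 CHO cells stably over-expressing ADRB2 were plated overnight at 37C, then dosed with compounds plus a stimulation mix containing 100uM IBMX and 25uM Ro-20-1724 for 0.5hr at room temperature. cAMP was measured by HTRF competition, 1hr.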

[15] = molecular target: D(2) dopamine receptor (Homo sapiens) (UniProt P14416); assay: Dopamine D2 receptor (DRD2) small molecule agonists, cell-based qHTS assay (AID 1963594); note: nearly all actives have a fitted effect of over 35% in size
In short: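 HEK293 cells stably expressing human DRD2, pre-treated with PDE inhibitor Ro20-1724 (0.1 mM final) and compound 10 min at room temperature, then stimulated with NKH477 (200nM […]) for 30 min. cAMP read by HTRF (665/620 nm).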

[16] = molecular target: D(2) dopamine receptor (Homo sapiens) (UniProt P14416); assay: Dopamine D2 receptor (DRD2) small molecule antagonists, cell-based qHTS assay (AID 1963595; active = well fitted inhibition curve with a large enough effect in the signal ratio in the repeat runs, with a control signal flat; the % refers to the signal ratio)
In short: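 Antagonist mode in DRD2-HEK293 cells: after compound addition with 0.1 mM Ro20-1724, cells received quinpirole (12 nM) and NKH477 (200 nM) for 30 min at room temperature; HTRF cAMP read after 1 h detection.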

[17] = p53 small molecule agonists, cell-based qHTS assay with rat liver microsomes (AID 1963578)
In short: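 Quantitative HTS of the Tox21 10K library: p53RE-bla cells, rat liver microsomes plus NADPH at 0.5 mg/mL final each, 16 h at 37 C, beta-lactamase fluorescence detection.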

[18] = molecular target: Muscarinic acetylcholine receptor M1 (Homo sapiens) (UniProt P11229); assay: Cholinergic receptor muscarinic 1 (CHRM1) small molecule agonists, cell-based qHTS assay (AID 1963589); note: nearly all actives have a fitted effect of over 35% in size
In short: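 CHO cells stably expressing human CHRM1 were loaded with calcium dye for 1 h at 37 C, then compound was added in agonist mode. Intracellular calcium fluorescence was followed kinetically at 1 s intervals. Fifteen concentrations were tested in three independent runs.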

[19] = cAMP Responsive Elements (CRE) small molecule agonists, cell-based qHTS assay (AID 1963590)
In short: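 CRE-bla HEK 293T cells, 2,000/well in DMEM with 10% dialyzed FBS and 25 mM HEPES, pre-incubated 18 h at 37 C, then exposed to compound 3 h at 37 C. Beta-lactamase reporter read with LiveBLAzer B/G FRET substrate after 2 h at room temperature.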

[20] = molecular target: Beta-2 adrenergic receptor (Homo sapiens) (UniProt P07550); assay: Adrenergic beta2 receptor (ADRB2) small molecule antagonists, cell-based qHTS assay (AID 1963592); note: nearly all actives have a fitted effect of over 50% in size; note: potency is the fitted concentration of half-maximal effect; for activity change, negative = inhibition: series mostly up to about 92 µM
In short: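 Cells (CHO, stable ADRB2 overexpression) incubated 18-20hr at 37C; compounds added from DMSO; agonist mix (1nM isoproterenol, 100uM IBMX, 25uM Ro-20-1724) added; 0.5hr RT; d2-cAMP and anti-cAMP-cryptate added; 1hr RT; 665/615 nm read.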

Chain of Gonadotropin-releasing hormone receptor (Homo sapiens) (P30968 whole entry, looked up): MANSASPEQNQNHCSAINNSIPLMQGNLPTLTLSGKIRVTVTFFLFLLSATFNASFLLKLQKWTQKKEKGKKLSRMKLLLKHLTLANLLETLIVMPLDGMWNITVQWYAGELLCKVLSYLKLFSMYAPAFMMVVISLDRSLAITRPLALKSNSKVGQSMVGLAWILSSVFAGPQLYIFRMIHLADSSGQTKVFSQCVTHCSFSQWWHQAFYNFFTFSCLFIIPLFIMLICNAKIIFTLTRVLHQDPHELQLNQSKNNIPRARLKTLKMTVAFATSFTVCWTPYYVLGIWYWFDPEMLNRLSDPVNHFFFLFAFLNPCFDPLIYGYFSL
Chain of KiSS-1 receptor (Homo sapiens) (Q969F8 whole entry, looked up): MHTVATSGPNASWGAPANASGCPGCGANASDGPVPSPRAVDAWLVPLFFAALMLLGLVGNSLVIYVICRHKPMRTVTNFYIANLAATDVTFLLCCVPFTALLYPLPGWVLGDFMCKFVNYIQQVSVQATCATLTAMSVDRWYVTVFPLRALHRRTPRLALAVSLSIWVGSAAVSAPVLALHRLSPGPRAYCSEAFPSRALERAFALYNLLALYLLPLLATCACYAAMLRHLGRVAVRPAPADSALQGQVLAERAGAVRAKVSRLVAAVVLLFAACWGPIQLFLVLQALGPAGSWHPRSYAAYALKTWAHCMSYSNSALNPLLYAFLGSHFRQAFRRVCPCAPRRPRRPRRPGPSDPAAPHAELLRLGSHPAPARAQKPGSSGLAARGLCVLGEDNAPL
Chain of Muscarinic acetylcholine receptor M1 (Homo sapiens) (P11229 whole entry, looked up): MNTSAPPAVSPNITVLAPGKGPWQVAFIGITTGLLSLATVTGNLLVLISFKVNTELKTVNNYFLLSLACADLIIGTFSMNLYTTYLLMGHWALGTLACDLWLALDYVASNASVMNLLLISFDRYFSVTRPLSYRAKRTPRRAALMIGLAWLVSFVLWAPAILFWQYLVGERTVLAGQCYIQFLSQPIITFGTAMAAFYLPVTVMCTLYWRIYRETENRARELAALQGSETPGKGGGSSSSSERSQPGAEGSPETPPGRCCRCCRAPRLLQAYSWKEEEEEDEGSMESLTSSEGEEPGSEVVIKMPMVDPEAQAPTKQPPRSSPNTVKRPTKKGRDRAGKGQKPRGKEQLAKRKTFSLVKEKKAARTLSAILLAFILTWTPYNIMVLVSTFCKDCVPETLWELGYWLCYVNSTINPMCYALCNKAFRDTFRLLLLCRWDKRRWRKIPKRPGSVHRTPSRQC
Chain of Beta-2 adrenergic receptor (Homo sapiens) (P07550 whole entry, looked up): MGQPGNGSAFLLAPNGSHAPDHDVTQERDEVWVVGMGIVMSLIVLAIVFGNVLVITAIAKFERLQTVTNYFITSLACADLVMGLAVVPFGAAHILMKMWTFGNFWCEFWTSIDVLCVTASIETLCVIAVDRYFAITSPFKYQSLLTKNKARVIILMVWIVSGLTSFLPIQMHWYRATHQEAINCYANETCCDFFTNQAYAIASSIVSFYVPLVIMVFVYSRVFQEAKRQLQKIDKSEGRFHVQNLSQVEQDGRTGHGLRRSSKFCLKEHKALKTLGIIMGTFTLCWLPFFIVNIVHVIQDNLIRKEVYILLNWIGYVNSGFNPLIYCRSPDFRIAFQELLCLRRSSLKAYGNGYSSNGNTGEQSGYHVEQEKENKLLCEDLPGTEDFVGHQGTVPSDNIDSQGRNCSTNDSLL
Chain of D(2) dopamine receptor (Homo sapiens) (P14416 whole entry, looked up): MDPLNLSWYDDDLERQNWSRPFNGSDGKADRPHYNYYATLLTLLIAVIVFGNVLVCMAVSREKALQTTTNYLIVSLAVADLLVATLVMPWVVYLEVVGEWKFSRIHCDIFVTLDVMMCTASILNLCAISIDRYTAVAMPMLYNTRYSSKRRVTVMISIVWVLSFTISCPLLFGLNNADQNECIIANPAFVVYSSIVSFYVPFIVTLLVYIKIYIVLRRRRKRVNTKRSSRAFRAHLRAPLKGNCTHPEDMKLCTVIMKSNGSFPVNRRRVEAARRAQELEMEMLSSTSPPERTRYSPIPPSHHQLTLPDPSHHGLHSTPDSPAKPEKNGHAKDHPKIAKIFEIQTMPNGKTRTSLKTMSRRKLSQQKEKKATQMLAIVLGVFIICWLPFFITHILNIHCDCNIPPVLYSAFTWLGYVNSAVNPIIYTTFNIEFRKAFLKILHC
Chain of 5-hydroxytryptamine receptor 2A (Homo sapiens) (P28223 whole entry, looked up): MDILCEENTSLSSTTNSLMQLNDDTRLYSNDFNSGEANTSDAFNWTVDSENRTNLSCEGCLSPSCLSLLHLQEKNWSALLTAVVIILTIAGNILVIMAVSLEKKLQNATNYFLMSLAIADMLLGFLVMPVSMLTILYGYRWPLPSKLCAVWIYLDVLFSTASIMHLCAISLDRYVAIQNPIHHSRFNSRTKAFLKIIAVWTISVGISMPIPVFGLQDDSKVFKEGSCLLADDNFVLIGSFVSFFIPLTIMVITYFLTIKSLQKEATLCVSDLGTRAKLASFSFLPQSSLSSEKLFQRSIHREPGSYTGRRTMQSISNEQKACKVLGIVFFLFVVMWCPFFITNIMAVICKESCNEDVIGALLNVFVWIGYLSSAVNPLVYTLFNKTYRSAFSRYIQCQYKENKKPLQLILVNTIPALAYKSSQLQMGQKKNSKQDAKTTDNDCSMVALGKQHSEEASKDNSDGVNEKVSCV

## CCCCC(CC)COCCCN (configuration not stated)
[1]
  Potency: inactive
[2]
  Potency: inactive
[3]
  Potency: inactive
[4]
  Potency: inactive
[5]
  Potency: inactive
[6]
  Potency: inactive
[7]
  Potency: inactive
[8]
  Potency: inactive
[9]
  Potency: inactive
[10]
  Potency: inactive
[11]
  Potency: 17.2 µM (active)
[12]
  Potency: inactive
[13]
  Potency: inactive
[14]
  Potency: inactive
[15]
  Potency: inactive
[16]
  Potency: inactive

## CC(C)NC(=O)c1ccc(C=O)cc1
[1]
  Potency: inactive
[2]
  Potency: inactive
[3]
  Potency: inactive
[4]
  Potency: inactive
[17]
  Potency: inactive
[6]
  Potency: inactive
[7]
  Potency: inactive
[8]
  Potency: inactive
[9]
  Potency: inactive
[10]
  Potency: inactive
[11]
  Potency: inactive
[12]
  Potency: inactive
[18]
  Potency: inactive
[19]
  Potency: inactive
[13]
  Potency: inactive
[20]
  Potency: inactive
[15]
  Potency: inactive
[16]
  Potency: inactive

## CN1C(=O)c2ccccc2C1=O
[1]
  Potency: inactive
[2]
  Potency: inactive
[3]
  Potency: inactive
[4]
  Potency: inactive
[5]
  Potency: inactive
[6]
  Potency: inactive
[8]
  Potency: inactive
[9]
  Potency: inactive
[10]
  Potency: inactive
[11]
  Potency: inactive
[18]
  Potency: inactive
[19]
  Potency: inactive
[13]
  Potency: inactive
[20]
  Potency: 54.5 µM (active)
[16]
  Potency: inactive

## Cc1nn(C)c(Oc2ccccc2)c1/C=N/OCc1ccc(C(=O)OC(C)(C)C)cc1
[1]
  Potency: inactive
[2]
  Potency: inactive
[3]
  Potency: inactive
[4]
  Potency: inactive
[17]
  Potency: inactive
[6]
  Potency: inactive
[7]
  Potency: inactive
[10]
  Potency: inactive
[11]
  Potency: inactive
[12]
  Potency: inactive
[18]
  Potency: inactive
[14]
  Potency: inactive
[15]
  Potency: inactive

## CC1=C(C/C=C(\C)CCC[C@H](C)CCC[C@H](C)CCCC(C)C)C(=O)c2ccccc2C1=O
[1]
  Potency: inactive
[2]
  Potency: inactive
[3]
  Potency: inactive
[4]
  Potency: inactive
[17]
  Potency: inactive
[6]
  Potency: inactive
[7]
  Potency: inactive
[8]
  Potency: inactive
[10]
  Potency: inactive
[11]
  Potency: inactive
[12]
  Potency: inactive
[18]
  Potency: inactive
[19]
  Potency: inactive
[13]
  Potency: inactive
[20]
  Potency: inactive
[15]
  Potency: inactive
[16]
  Potency: inactive

## c1ccc2sc(SSc3nc4ccccc4s3)nc2c1
[1]
  activity change, negative = cytotoxicity: 22.3% [at 19 µM]
[2]
  activity change: -1.6% [at 11.8 µM, hits give high values]
[3]
  activation: 4.25% [at 15.8 µM]
[4]
  activation: 0.255% [at 11.8 µM]
[5]
  activation: 13.9% [at 13.5 µM]
[6]
  activity change, negative = cytotoxicity: -2.64% [at 13.5 µM]
[7]
  activity change, negative = cytotoxicity: 0.0229% [at 13.5 µM]
[19]
  activation: -0.0759% [at 19 µM]
[13]
  activity change, negative = inhibition: 0.327% [at 18.9 µM]
[20]
  activity change, negative = inhibition: 1.66% [at 19 µM]
[15]
  activation: 10.5% [at 19 µM]
[16]
  activity change, negative = inhibition: 5.58% [at 18.9 µM]

## N#CCCCC(C#N)CCC#N (configuration not stated)
[1]
  Potency: inactive
[2]
  Potency: inactive
[3]
  Potency: inactive
[4]
  Potency: inactive
[17]
  Potency: inactive
[6]
  Potency: inactive
[7]
  Potency: inactive
[8]
  Potency: inactive
[9]
  Potency: inactive
[10]
  Potency: inactive
[11]
  Potency: inactive
[12]
  Potency: inactive
[18]
  Potency: inactive
[13]
  Potency: inactive
[14]
  Potency: inactive
[16]
  Potency: inactive

## CCCCCCCCCCCCSC#N
[1]
  Potency: inactive
[2]
  Potency: inactive
[3]
  Potency: inactive
[4]
  Potency: inactive
[17]
  Potency: inactive
[6]
  Potency: inactive
[7]
  Potency: inactive
[8]
  Potency: inactive
[9]
  Potency: inactive
[10]
  Potency: inactive
[12]
  Potency: inactive
[18]
  Potency: inactive
[19]
  Potency: inactive
[15]
  Potency: inactive
[16]
  Potency: inactive
